Data reported in PubChem BioAssay AID504652 (National Center for Advancing Translational Sciences (NCATS), 2011).
Values joined by “and” are separate entries in the source; they are usually repeats but may differ in a detail not shown here. Equal entries are not always repeated. Out of some 360,000 compounds screened, about 11,000 (3.1%) were called active. This is one part of a sample in which actives are shown more often than they occur. Cut-off read from the data, not from the text of the source: active = activity change below about -30%; inactive = the rest.

Target: D(1A) dopamine receptor (Homo sapiens) (UniProt P21728)
Experiment: Antagonist of Human D 1 Dopamine Receptor: qHTS
Settings: HEK293 TREx D1 cells, calcium flux, dopamine EC80; at 10 µM; hits give low values
Procedure, shortened: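 Tetracycline-induced HEK293 T-REx cells with force-coupled D1 receptor were loaded with a no-wash calcium dye. Compound was added after a 10 s baseline and read kinetically for 180 s; EC80 dopamine was then added and calcium flux followed another 180 s.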
% is set by controls: 0 for no effect and ±100 for the full control effect.

Chain of D(1A) dopamine receptor (Homo sapiens) (P21728 whole entry, looked up): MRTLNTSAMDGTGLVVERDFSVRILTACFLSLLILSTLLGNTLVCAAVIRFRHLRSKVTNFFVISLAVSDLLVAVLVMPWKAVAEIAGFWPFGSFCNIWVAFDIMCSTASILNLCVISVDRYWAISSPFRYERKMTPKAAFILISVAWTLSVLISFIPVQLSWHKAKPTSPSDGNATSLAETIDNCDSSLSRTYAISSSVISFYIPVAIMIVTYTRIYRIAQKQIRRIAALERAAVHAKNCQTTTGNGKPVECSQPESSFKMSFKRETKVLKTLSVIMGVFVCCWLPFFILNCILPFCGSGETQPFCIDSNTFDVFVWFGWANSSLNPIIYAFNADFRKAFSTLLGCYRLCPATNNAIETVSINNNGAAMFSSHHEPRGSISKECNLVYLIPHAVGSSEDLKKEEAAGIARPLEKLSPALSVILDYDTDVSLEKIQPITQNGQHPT

| Compound | activity change, negative = inhibition |
| --- | --- |
| CC(=O)c1c(C)n(-c2ccc(C)cc2)c2ccc(O)cc12 | -50.8% (active) |
| Cc1c(N=Nc2ccc(N(C)C)cc2)c(=O)n(-c2ccccc2)n1C | -0.41% (inactive) |
| Cc1ccc(Cn2c(=O)n(-c3ccc(C)cc3)c(=O)c3c2c2cc(C)ccc2n3C)cc1 | -3.86% (inactive) |
| O=C(OCC(=O)N1CCc2ccccc21)c1ccc([N+](=O)[O-])cc1 | -13% (inactive) |
| Cc1cccc(C2c3[nH]c4ccccc4c3CCN2C(=O)c2cc(-c3cccn3C)n[nH]2)n1 (centres undefined) | 8.11% (inactive) |
| CCCOC(=O)c1c(NC(=O)c2cc3nc(-c4ccc(OC)cc4)cc(C(F)(F)F)n3n2)sc2c1CCCC2 | 1.36% (inactive) |
| CCc1ccc(C(=O)N2CCN(S(=O)(=O)c3sc(C(=O)O)c(C)c3C(=O)O)CC2)cc1 | -68.6% (active) |
| CCOc1ccc(N(CC(=O)NCCOc2ccccc2OC)S(=O)(=O)c2ccccc2)cc1 | -9.44% (inactive) |
| NCCCC[C@@H]1NC(=O)[C@H](CCC(=O)O)NC(=O)c2cc([N+](=O)[O-])cc(I)c2NCC[C@@H](C(N)=O)NC1=O | -2.74% (inactive) |
| CCCCn1c(CNC(=O)C23CC4CC(CC(C4)C2)C3)nnc1SCC(=O)Nc1ccc(C)cc1 | 1.21% (inactive) |
| CCOc1cc(NC(=S)NCc2ccco2)c(OCC)cc1NC(=O)c1ccco1 | -1.48% (inactive) |
| NC(=O)CC[C@@H]1NC(=O)[C@H](CO)NC(=O)c2cc([N+](=O)[O-])cc(I)c2NCC[C@@H](C(N)=O)NC1=O | -14% (inactive) |
| Cc1nn(Cc2ccc(C(=O)N3N=C(C(F)F)CC3(O)C(F)F)cc2)c(C)c1[N+](=O)[O-] (centres undefined) | -31.2% (active) |
| Cc1ccc(Cl)cc1NC(=O)CCC(=O)N1CC(C)Sc2ccccc21 (centres undefined) | 0.985% (inactive) |
| COC(=O)c1sc2ncccc2c1-n1c(C)ccc1C | 1.1% (inactive) |
| COc1ccc(NS(=O)(=O)c2ccc(N3CCN(CCO)CC3)c([N+](=O)[O-])c2)cc1 | -20.8% (inactive) |
| CC(C)c1ccc2c(c1)c(SC(C)(C)C)c(CC(C)(C)C(=O)O)n2Cc1ccc(Cl)cc1 | -36.5% (active) and -38.2% (active) |
| Cc1ccc2c(c1)-c1c(cnn1CC(=O)Nc1ccccc1C#N)CO2 | 23.7% (inactive) |
| O=C1CCCc2c1[nH]c1ccc(Br)cc21 | 12% (inactive) |
| O=C(NCCN1CCN(Cc2ccccc2)CC1)c1cc2c(=O)[nH]c3ccccc3c2s1 | -7.42% (inactive) |
| CCOC(=O)c1c(NC(=O)c2cc(CC)on2)sc(C(C)=O)c1C | -23.3% (inactive) |

| Compound | activity change, negative = inhibition |
| --- | --- |
| O=C(CSc1n[nH]c(-c2ccccc2)n1)N1CCCCC1 | -15.7% (inactive) |
| COc1cc(OC)c(C2C=C(C(=O)O)Nc3ncnn32)cc1OC (centres undefined) | 4.4% (inactive) |
| Cc1cc(NS(=O)(=O)c2ccccc2)no1 | -52.3% (active) |
| CCOC(=O)N1CCN(S(=O)(=O)c2ccc(Br)cc2)CC1 | -1.63% (inactive) |
| CCNC(=O)CC1C(=O)N(c2ccc(F)cc2)C(=O)N1Cc1ccc(C)cc1 (centres undefined) | -4.84% (inactive) |
| Cc1ccc(CNC(=O)CCc2c(C)nn(-c3ccc(N4CCCC4)nn3)c2C)cc1 | -0.419% (inactive) |
| Cc1ccc(NC(=O)CCNS(=O)(=O)c2ccc3c(c2)oc(=O)n3C)cc1C | -0.228% (inactive) |
| Cc1ccc(-n2c(C)cc(/C=C(\C#N)C(=O)NCC3CCCO3)c2C)cc1 (centres undefined) | -101% (active) |
| COc1ccc(-c2nc(Cn3c(=O)cc(C)c4c(C)nn(-c5ccccc5)c43)c(C)o2)cc1OC | 0.18% (inactive) |
| Cn1nccc1C(=O)N1CCCC(C(=O)c2ccc(Oc3ccccc3)cc2)C1 (centres undefined) | -33% (active) |
| O=C(Cc1cccs1)Nc1nnc(SCc2ccc(F)cc2)s1 | -79.5% (active) |
| CCCn1c(=N)n(CC(O)COc2ccccc2OC)c2ccccc21 (centres undefined) | -15% (inactive) |
| CCOc1ccc(NC(=O)C(=O)NCCc2csc3nc(-c4ccccc4F)nn23)cc1 | -3.3% (inactive) |
| CCN(CC)CCC(c1cc(OC)c(OC)c(OC)c1)c1c(OC)cc(OC)c2c(-c3ccccc3)cc(=O)oc12 (centres undefined) | 18.1% (inactive) |
| Cn1c(=O)sc2cc(NS(=O)(=O)c3ccc(C(C)(C)C)cc3)ccc21 | 6.14% (inactive) |
| COC(=O)c1sc(-c2ccc(C(C)(C)C)cc2)cc1NC(=O)/C=C/C(=O)O | -37% (active) |
| Cc1ccc(Cl)cc1N1CCN(S(=O)(=O)c2cc3[nH]c(=O)c(=O)[nH]c3cc2C)CC1 | 1.65% (inactive) |
| CCn1cc(C(=O)NCc2ccccc2)c(=O)c2cc(S(=O)(=O)N3CCCCC3)ccc21 | 1.17% (inactive) |
| CCCCCCCCCCCC(=O)O | -4.71% (inactive) |
| O=S(=O)(c1ccccc1)N(Cc1cccc(F)c1)c1ccccc1 | -30.7% (active) |
| O=C(CS(=O)(=O)c1cccc2nsnc12)N1CCN(c2cccc(Cl)c2)CC1 | -13.7% (inactive) |

| Compound | activity change, negative = inhibition |
| --- | --- |
| CCCCSc1ncnc2c1sc1nc(N3CCOCC3)c3c(c12)CCCC3 | 3.48% (inactive) |
| O=C(NCc1ccc2c(c1)OCO2)c1c(O)nc2sccn2c1=O | 2.36% (inactive) |
| O=C(Nc1ccccc1Cc1ccccc1)c1ccc2c(c1)SC1=NS(=O)(=O)CCN12 | -30.1% (active) |
| COc1ccc(C(C)=O)cc1COc1ccc(Cl)c(C)c1 | 0.455% (inactive) |
| COc1ccc(-c2cn3c(n2)sc2cc(C(=O)Nc4ccc(F)cc4)ccc23)cc1 | -1.55% (inactive) |
| Cc1nc2c(c(C)nn2-c2ccccc2)c(C)c1CCC(=O)NCCc1ccc(Cl)cc1 | -0.289% (inactive) |
| CCc1cccc(NC(=O)CN(C)S(=O)(=O)c2ccc3[nH]c4c(c3c2)CCCC4)c1 | -15.3% (inactive) |
| Cc1cccc(CCNC(=O)c2ccc3c(c2)nc2n3CCC(C)C2)c1 (centres undefined) | 2.06% (inactive) |
| Cc1cc(F)ccc1NC(=S)NCCc1ccccc1 | -15.6% (inactive) |
| COC(=O)c1c(C)[nH]c(C(=O)/C=C/c2ccc(Cl)cc2)c1C | -47.4% (active) |
| CN(c1ccc(C(=O)N2CCc3ccccc3C2)cc1)S(C)(=O)=O | 1.19% (inactive) |
| COc1ccc(C2=NOC(COC(=O)c3ccc4ccccc4n3)C2)cc1 (centres undefined) | -39.5% (active) |
| COc1ccc(-n2nc(C(=O)NCCc3ccc(Cl)cc3)c3c4ccccc4n(C)c3c2=O)cc1Cl | -3.18% (inactive) |
| Nc1nnn(CC(=O)N/N=C/c2ccc(O)cc2)n1 | -2.2% (inactive) |
| Cc1cc(Cl)c(S(=O)(=O)NCC2CCCO2)cc1OCC(N)=O (centres undefined) | -3.64% (inactive) |
| CC1CCN(C(=S)c2cccc([N+](=O)[O-])c2)CC1 | -12.4% (inactive) |
| CCc1ccc(CNC(=O)c2cc3cc4ccc(OC)cc4nc3o2)cc1 | 2.97% (inactive) |
| Cc1oc2ccc(O)c(CN3CCCCC3)c2c1C(=O)Nc1cccc(C(F)(F)F)c1 | 11.6% (inactive) |
| CCc1ccc(NC(=O)CN2C(=O)CCSc3ccc(S(=O)(=O)N4CCCC4)cc32)cc1 | 4.1% (inactive) |
| COc1ccc(NC(=O)CCc2nnc3n(CC(C)C)c(=O)c4ccccc4n23)cc1OC | 12% (inactive) |
| Cc1ccc2ccc3c(c2n1)NS(=O)(=O)c1ccccc1-3 | 8.65% (inactive) |

| Compound | activity change, negative = inhibition |
| --- | --- |
| CCc1ccc(S(=O)(=O)c2nnn3c2nc(NCc2ccccc2OC)c2cc(Cl)ccc23)cc1 | 2.93% (inactive) |
| O=C(C1CCCN(S(=O)(=O)c2cccc3nonc23)C1)N1CCN(c2ccccc2F)CC1 (centres undefined) | 10.7% (inactive) |
| Cc1ccc(C)c(N2CCN(C(=O)C3CCC(CNS(=O)(=O)c4cccs4)CC3)CC2)c1 (centres undefined) | 16.1% (inactive) |
| O=C(Nc1nnc(COc2ccccc2)s1)Nc1ccccc1F | -5.26% (inactive) |
| CC(C)C(NC(=O)c1cccc(S(=O)(=O)N2CCOCC2)c1)C(=O)NCCc1ccccn1 (centres undefined) | 10.6% (inactive) |
| COc1ccc(CNC(=O)CC2Oc3ccc(C)cc3NC2=O)cc1 (centres undefined) | 14% (inactive) |
| O=S1(=O)CCN2C(=N1)SC1=C2CCN(Cc2ccccc2)C1 | 2.33% (inactive) |
| COc1ccccc1NC(=O)CCC(=O)N1CC(C)Oc2ccc(C)cc21 (centres undefined) | 7.34% (inactive) and 2.65% (inactive) |
| Cc1nc(N2CCOCC2)c2c(C(=O)NCc3cccc(Cl)c3)c(C)oc2n1 | 6.25% (inactive) |
| Cc1cc(N2CCN(c3cccc(C(F)(F)F)c3)CC2)n2nc(-c3ccccc3)nc2n1 | 23.9% (inactive) |
| CC(NC(=S)Nc1ccc(OC(F)F)cc1)c1ccc(F)cc1 (centres undefined) | -35.4% (active) |
| Cc1c(NC(=O)C(C)(C)C)cccc1-c1nc2ccccc2s1 | 0.443% (inactive) |
| Cc1c(C)n(Cc2ccc(Cl)cc2)c2ccc(C(=O)NCCCN3CCOCC3)cc12 | -28% (inactive) |
| Nc1nc(CC(=O)CSc2ccc(Cl)cc2)nc(Nc2ccc(F)cc2)n1 | -8.8% (inactive) |
| CCCC12CN3CC(C)(CN(C1)C3c1ccccc1Cl)C2=O (centres undefined) | -3.8% (inactive) |
| Cn1c(N)c(C(=O)COC(=O)c2cnc(Cl)c(Cl)c2)c(=O)n(C)c1=O | 12.2% (inactive) |
| CCOC(=O)C1CCCN(S(=O)(=O)c2cc(-c3cc(C)no3)ccc2OC)C1 (centres undefined) | -12.1% (inactive) |
| Cc1ccc(NC(=O)C(C)OC(=O)Cc2c[nH]c3ccccc23)cc1S(=O)(=O)N1CCOCC1 (centres undefined) | -47.8% (active) |
| CCOC(=O)C1=C(c2ccccc2)Nc2ncnn2C1c1ccc(Cl)cc1 (centres undefined) | 6.82% (inactive) |
| O=C(Nc1ccccc1)OCc1cc(-c2ccc(Cl)cc2)on1 | -32.2% (active) |
| C=CCSc1nsc(NC(=O)Nc2cccc(C(C)=O)c2)n1 | -31.6% (active) |
